Experimental data: PubChem BioAssay (NCI)
About 79,000 compounds went through this panel and 15% of them were active in at least one assay; those are over-represented in the sample as a whole. Rule as the data show it: active = growth inhibition above about 70%; inactive = the rest.

Tests used:
[1] = NCI Yeast Anticancer Drug Screen. Data for the rad50 strain (AID 155);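 also: 0% = growth of vehicle-only cultures of the same strain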; details: S. cerevisiae rad50 strain growth inhibition; at 50.0 µM; hits give high values
Procedure, shortened: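 Relative growth inhibition (compound vs vehicle) was measured in yeast with a defined repair-gene alteration.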

[2] = NCI Yeast Anticancer Drug Screen. Data for the mec2-1 strain (AID 157); details: S. cerevisiae mec2-1 strain, at 50.0 µM, hits give high values
Procedure, shortened: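 mec2-1 yeast strain, carrying an alteration in DNA damage repair or cell cycle control, was exposed to compounds; growth inhibition was measured relative to vehicle-treated controls.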

[3] = NCI Yeast Anticancer Drug Screen. Data for the sgs1 mgt1 strain (AID 161);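 also: 0% = growth of cultures given vehicle only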; details: S. cerevisiae sgs1 mgt1 strain, at 50.0 µM, hits give high values
Procedure, shortened: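 Yeast cells carrying a defined DNA-repair defect were exposed to test compounds. Growth inhibition was measured relative to vehicle-treated controls.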

[4] = NCI Yeast Anticancer Drug Screen. Data for the cln2 rad14 strain (AID 165);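 also: 0% = growth equal to vehicle treated cultures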; details: S. cerevisiae cln2 rad14 strain, at 50.0 µM, hits give high values
Procedure, shortened: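 Yeast carrying cln2 and rad14 alterations (cell cycle control and DNA damage repair) were exposed to compounds. Growth inhibition was measured against vehicle-treated controls.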

[5] = NCI Yeast Anticancer Drug Screen. Data for the bub3 strain (AID 167); details: S. cerevisiae bub3 mutant strain, at 50.0 µM, hits give high values
Procedure, shortened: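 Screening used yeast with an engineered genetic alteration affecting cell cycle control. Compound-exposed cultures were compared with vehicle cultures, and reduced growth was taken as inhibition.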

[6] = NCI Yeast Anticancer Drug Screen. Data for the mlh1 rad18 strain (AID 175); details: S. cerevisiae mlh1 rad18 strain growth inhibition; at 50.0 µM; hits give high values
Procedure, shortened: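 Growth inhibition of the yeast strain was measured after compound exposure and expressed relative to vehicle-treated controls. The strain carries defined defects in DNA damage repair.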

Measured: growth inhibition

CC[n+]1nc2ccccc2c(=Nc2ccccc2[N+](=O)[O-])[n-]1
inactive: [1] 11.8% | [2] 13.1% | [3] 12.3% | [4] 29.4% | [5] 25.2% | [6] 7.15%

CCCCOC(=O)COc1ccc2c(C)c(CCN(CC)CC)c(=O)oc2c1
inactive: [1] -13.1% | [2] -34.1% | [3] 1.25% | [4] -7.55% | [5] -21.8% | [6] -2.5%

CC1(C)CCCC/C1=N\O
inactive: [1] 5.5% | [2] 24.2% | [3] 3.8% | [4] 24.4% | [5] 23.2% | [6] 3.3%

CN(C(=O)CCC1OCCO1)c1cc([N+](=O)[O-])ccc1OCc1ccccc1
inactive: [1] 22.1% | [2] -1.05% | [3] 1.5% | [4] 9.8% | [5] 2% | [6] 15.2%

O=C(O)COc1cc(Br)cc(Br)c1
inactive: [1] 1.4% | [2] -14.2% | [3] -7.55% | [4] 16% | [5] -3.9% | [6] -1.7%

CCOC(=O)C(NC(=O)/C=C\C(=O)O)C(C)C (stereo unspecified)
inactive: [1] 3.7% | [2] 22.1% | [3] 2.55% | [4] 23.9% | [5] 15.4% | [6] 35.2%

[N-]=[N+]=Nc1ccc(-c2nc(N)nc(N)n2)cc1
inactive: [1] 11.8% | [2] 0.35% | [3] -2.55% | [4] -4.75% | [5] 6.9% | [6] 15.2%

COC(=O)C(=NNc1ccccc1[N+](=O)[O-])C(=O)OC
inactive: [1] 15.9% | [2] 5% | [3] 23.1% | [4] 33.8% | [5] 19.8% | [6] -2.6%

Cc1nc2ccccc2nc1N1CCCC1
inactive: [1] -6.2% | [2] -29.1% | [3] -26.9% | [4] -25.2% | [5] -47.8% | [6] 0.55%

CC1CCCCC1(C)O (stereo unspecified)
inactive: [1] 23.9% | [2] 34.6% | [3] -19.4% | [4] 1.75% | [5] 9% | [6] 11.4%

COc1cccc(-c2cc(=O)c3cc(OC)ccc3[nH]2)c1
inactive: [1] -19.8% | [2] -1.6% | [3] -14% | [4] 6.15% | [5] 13.2% | [6] -13.3%

Cc1ccc(Nc2nc(NS(=O)(=O)c3cc(C)c(Cl)cc3S)n(C)n2)cc1
inactive: [1] -15.1% | [2] -33.5% | [3] -29.7% | [4] -7.1% | [5] -32.9% | [6] -21.8%

CCCNC(=S)/N=C/c1c(O)c2ccccc2[nH]c1=O
inactive: [1] -40% | [2] -44.6% | [3] -11.7% | [4] 12.3% | [5] 6.8% | [6] -13.6%

CCC1(O)CC2CN(CCc3c([nH]c4ccccc34)C(C(=O)OC)(c3cc4c(cc3OC)N(C)C3C(O)(C(=O)NCCSSCCNC(=O)C5(O)C(O)C6(CC)C=CCN7CCC8(c9cc(C%10(C(=O)OC)CC%11CN(CCc%12c%10[nH]c%10ccccc%12%10)CC(O)(CC)C%11)c(OC)cc9N(C)C58)C76)C(O)C5(CC)C=CCN6CCC43C65)C2)C1 (stereo unspecified)
inactive: [1] 23.4% | [2] 11.4% | [3] 24.9% | [4] 42.8% | [5] 40.1% | [6] 37.6%

C/C=C(\C)C(C#N)(CCCC)C(=O)OCC (stereo unspecified)
inactive: [1] 0.3% | [2] -17.2% | [3] -6.35% | [4] -14.7% | [5] -25.4% | [6] -24.2%

O=C(O)/C1=C/CCC(C(=O)O)CCC1 (stereo unspecified)
inactive: [1] -4.15% | [2] -1.95% | [3] -7.35% | [4] -44.6% | [5] -12.5% | [6] 22.9%

CC(=O)OCC1C(OC(C)=O)C(OC(C)=O)C(n2cnc3c(N)ncnc32)N1C(C)=O (stereo unspecified)
inactive: [1] 17.1% | [2] 3.75% | [3] 16.3% | [4] 11.4% | [5] 1.5% | [6] 4.35%

CCN(CC)C(=O)Oc1cc(C(=O)N(CC)CC)c(OC(=O)N(CC)CC)cc1C(=O)N(CC)CC
inactive: [1] 5.1% | [2] 8.15% | [3] -1.6% | [4] -1.4% | [5] 1% | [6] 30.1%

O=C1/C(=C/c2ccccc2)CCc2ccc([N+](=O)[O-])cc21
inactive: [1] -2.9% | [2] -1.85% | [3] 8.25% | [4] 4.1% | [5] 0.95% | [6] -26.4%

Nc1nc(-c2ccccc2)c(N=Nc2cccc(Cl)c2)s1
inactive: [1] -10.7% | [2] -4% | [3] -11.4% | [4] -48% | [5] -2% | [6] -10.8%

O1[SiH]2[SiH]3O[SiH]3[SiH]3O[SiH]3[SiH]12 (stereo unspecified)
inactive: [1] -16.8% | [2] -11.7% | [3] -8.2% | [4] -16.6% | [5] -4.35% | [6] -26.6%

CCCC(C)C(=O)O (stereo unspecified)
inactive: [1] 23.1% | [2] -1.95% | [3] 4% | [4] 23.1% | [5] 28.8% | [6] 19.9%

CN(C)C=S
inactive: [1] -4.6% | [2] 1.9% | [3] -9.85% | [4] -12.6% | [5] -13.1% | [6] -4%

CC1(C)C(=O)/C=C\C(=O)C(C)(C)C(=O)/C=C\C(=O)C(C)(C)C(=O)/C=C\C(=O)C(C)(C)C(=O)/C=C\C1=O
inactive: [1] 12.1% | [2] 0.25% | [3] -9.05% | [4] 10.5% | [5] -13.2% | [6] 12.7%

CC(C)CC(NC(=O)OC(C)(C)C)C(=O)O (stereo unspecified)
inactive: [1] -44.6% | [2] -51.7% | [3] -9.6% | [4] 14.6% | [5] -29.2% | [6] -16.9%

COc1ccc(CCN2CN=C(Sc3ccc([N+](=O)[O-])cc3Cl)NC2)cc1OC
inactive: [1] 11% | [2] -11.2% | [3] 7.55% | [4] 10% | [5] 21.9% | [6] 11.1%

O=C1CCCc2cc3c(cc21)CC1(C3)Cc2cc3c(cc2C1)C(=O)CCC3
inactive: [1] -8.8% | [2] -7.25% | [3] -5.8% | [4] -10.3% | [5] -11.2% | [6] -9%

CCN(CC)CCOC(=O)c1c(C)c(C)cc(C)c1C
inactive: [1] -17.4% | [2] -5.45% | [3] -6.45% | [4] -29.5% | [5] -8.3% | [6] -7.7%

COC(NC(N)=O)C(=O)O (stereo unspecified)
inactive: [1] 6.9% | [2] 12.3% | [3] -1.25% | [4] -0.9% | [5] 11.9% | [6] 13.7%

Cc1cc(Br)ccc1Br
inactive: [1] 34.6% | [2] 19.3% | [3] -1.75% | [4] -36.4% | [5] -4.3% | [6] 8.6%

O=C(O)CCCCCCc1ccc2ccccc2n1
inactive: [1] 16.8% | [2] 13.8% | [3] 16.5% | [4] 10% | [5] 7.05% | [6] -3.55%

CC(C)NC(=O)OCc1c(COC(=O)NC(C)C)c(S(=O)(=O)c2ccccc2)n2c1CCC2
inactive: [1] 11.5% | [2] 1.5% | [3] -20.6% | [4] 4.7% | [5] 1.35% | [6] 25.6%

COC(=O)c1ccccc1C1CN=NC12Cc1cc(C)ccc1C2=O (stereo unspecified)
inactive: [1] -3.25% | [2] 14.2% | [3] -10.4% | [4] -34.4% | [5] -3.5% | [6] -14.8%

N#C/C=C/c1ccc(Cl)cc1
inactive: [1] -3.45% | [2] -3% | [3] 7.2% | [4] 20.6% | [5] -2% | [6] -7.05%

COc1ccc(Nc2nc(N)nc3c2ncn3C2OC(CO)C(O)C2O)cc1 (stereo unspecified)
inactive: [1] -9.6% | [2] -17.9% | [3] -13.2% | [4] -7% | [5] 2.05% | [6] -11.5%

CCCCCCCCCCCCCCCCCC(CCCCCCCC)CCCCCCCC
inactive: [1] -5.15% | [2] 0.65% | [3] -30.8% | [4] 3.3% | [5] 0.25% | [6] 23.6%

CCOC/C(=N\NC(N)=O)c1ccccc1
inactive: [1] -16.8% | [2] -22.2% | [3] -22.9% | [4] -1.85% | [5] 9.3% | [6] -20.3%

CC(=O)[C@H]1CC[C@H]2[C@@H]3CC[C@H]4C[C@@H](OC(c5ccccc5)(c5ccccc5)c5ccccc5)CC[C@]4(C)[C@H]3CC[C@]12C
inactive: [1] -3.55% | [2] 11.8% | [3] 0.95% | [4] -3.95% | [5] -5.5% | [6] -17.6%

CN(C)CCCNC(=O)c1cc(NC(=O)c2cc(NC(=O)c3cc(NC(=O)CCCn4ccc(CO)c4CO)cn3C)cn2C)cn1C
inactive: [1] 6.6% | [2] -8.6% | [3] -5.35% | [4] 31.6% | [5] 4.8% | [6] 8.35%

COC(=O)c1cc(C)ncc1C#N
inactive: [1] 0.45% | [2] 1.15% | [3] -4.7% | [4] 0.3% | [5] 2.95% | [6] 8%

CC(=O)Nc1cc(F)c(N=Nc2ccc([N+](=O)[O-])cc2)c(F)c1
inactive: [1] -9.5% | [2] -3.45% | [3] 22.1% | [4] -38.2% | [5] -28.1% | [6] -10.3%
